The list is not random: actives were taken first. Their share in the collection is about 3.5%.
MITF inh – human MITF inhibition, primary screen; AID 1259374; 0.91% of 650,000 active; AlphaScreen MITF homodimerization, bead proximity signal; inhibition, % at 2.6 µM; in the data active = inhibition above about 50%;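 also: 0% = vehicle wells with protein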
GPR151 activ – activates the human receptor GPR151 | PathHunter beta-arrestin GPR151 cells, luminescence | 1% of 650,000 active | AID 1508602 | activation, % at 11.2 µM; in the data active = activation above about 4.9%;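 also: 0% = median of compound wells and 100% = cells with positive control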
Target sequence (Q8TDV0 whole entry, looked up): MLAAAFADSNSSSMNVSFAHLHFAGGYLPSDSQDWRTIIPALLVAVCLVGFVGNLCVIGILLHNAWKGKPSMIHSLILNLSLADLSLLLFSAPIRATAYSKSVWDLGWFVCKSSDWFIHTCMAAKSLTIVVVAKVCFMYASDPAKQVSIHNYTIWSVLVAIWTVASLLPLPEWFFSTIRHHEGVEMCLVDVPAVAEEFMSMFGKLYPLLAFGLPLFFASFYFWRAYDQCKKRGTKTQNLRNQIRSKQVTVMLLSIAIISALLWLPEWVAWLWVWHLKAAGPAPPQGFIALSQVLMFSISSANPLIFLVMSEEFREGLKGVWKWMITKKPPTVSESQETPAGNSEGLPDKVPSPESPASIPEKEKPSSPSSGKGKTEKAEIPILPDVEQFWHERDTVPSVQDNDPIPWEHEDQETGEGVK
FBW7 activator – human FBW7 E3 ligase activation, primary screen; Q969H0; AlphaScreen FBW7–phospho-cyclin E peptide binding, activator screen; normalized activity (activation), % at 26.1 µM; 0.13% of 650,000 active; AID 1259310; in the data active = normalized activity above about 1.9%;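 also: purified mutant Fbw7 with reduced substrate affinity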
TEAD-YAP inh – TEAD-YAP interaction inhibition. HEK-TIYL cells, TEAD-Gal4/YAP UAS-luciferase luminescence. inhibition, % at 9.12 µM. 1.4% of 640,000 active; in the data active = inhibition above about 32%;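 also: 0% = median of test compound wells and 100% = reference inhibitor wells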
Numbers without * were called inactive.

SMILES	MITF inh	GPR151 activ	FBW7 activator	TEAD-YAP inh
O=C(Nc1nc(CCC(=O)N2CCN(c3ccccc3F)CC2)cs1)NC1CCCCC1	5	3	0	5
COc1cc2nc(CN3CCN(c4ccccc4F)CC3)[nH]c(=O)c2cc1OC	-6	-2	0	48*
COc1ccc(-c2cnc3ccc(NCCCO)nn23)cc1OC	-11	0	1	36*
CCC(C(=O)Nc1ccc(OC)cc1)(C(F)(F)F)C(F)(F)F	8	0	0	-9
Cc1ccc2cccc(OS(=O)(=O)c3ccccc3C)c2n1	-4	2	1	6
c1cc(-n2cnc(N3CCOCC3)n2)ccc1Nc1ncc2ccc(-c3cn[nH]n3)cc2n1	20	-1	0	68*
COc1cccc(-n2nnc(C(=O)Nc3ccc(Br)cc3)c2C)c1	-2	1	0	-46
COC(=O)c1cc(OC)c(OC)cc1NC(=S)NC(=O)c1ccccc1	-1	-1	0	33*
COC(=O)c1c(N)sc(C(=O)Nc2cccc(Cl)c2)c1C	-2	-6	0	72*
O=C(CNCc1ccccc1)Nc1ccc(N2CCCC2)cc1	12	0	1	-21
Cc1c(C)c2ccc(O)c(O)c2oc1=O	1	1	0	4
CSC1=NSC2=NC(=O)/C(=C\c3ccc([N+](=O)[O-])o3)C(=N)N12	85*	0	-1	-12
COc1ccc(S(=O)(=O)N2Cc3ccccc3CC2C(=O)Nc2ccc(C)cc2)cc1 (stereo unspecified)	-5	1	0	33*
COc1ccc(C(=O)/C(=C\c2ccco2)N2C=CC=CC2=C(C#N)C#N)cc1	5	-4	0	43*
O=[N+]([O-])C(C(c1ccccc1)c1ccccc1)[N+](=O)[O-]	-3	1	0	1
CN1c2ccccc2N(C)C1c1cccc(O)c1	5	0	0	2
CCc1nc(SCC(=O)c2ccc(OC)c(C)c2)n[nH]1	2	-1	0	-8
Cc1ccc(Cl)c(OCC(=O)Nc2nccs2)c1	10	0	0	56*
CC(C)c1cc(CNC(=O)c2cc(COc3ccc4ncccc4c3)on2)on1	12	0	0	18
COc1ccc2ccccc2c1/C=C1\SC(=Nc2ccc(C)cc2)NC1=O	-3	-1	0	53*
CCNC(=S)NNC(=O)c1ccc(NC(=O)CC#N)cc1	-6	-1	0	-1
COc1ccc(-n2c(SCC(=O)N3CCCC3)nc3[nH]ncc3c2=O)cc1	-6	2	0	0
Cc1nn(-c2ccccc2)c(Cl)c1C(=O)NCc1cccnc1	4	0	0	-2
Cc1cc(S(=O)(=O)NCc2ccncc2)c(C)c(C)c1C	-1	2	0	43*
CN(CC(=O)Nc1ccc(C(N)=O)cc1)Cc1ccc(C(C)(C)C)cc1	-1	1	0	-8
SMILES	MITF inh	GPR151 activ	FBW7 activator	TEAD-YAP inh
O=c1c(-c2ccccc2)c(N2CCN(c3cccc(Cl)c3)CC2)c1=O	-10	0	0	1
COc1ccc(-c2cnc3ccc(NCCc4ccccn4)nn23)cc1	-9	0	0	36*
Cc1ccc(OCC(=O)Nc2nccs2)c(C)c1	5	-8	0	93*
O=c1oc2ccc(Cl)cc2c(=O)n1-c1cccc(C(F)(F)F)c1	-19	0	0	76*
COc1ccc(/C=C2\SC(=O)N(CCCC(=O)Nc3ccc(C(=O)O)cc3)C2=O)cc1	14	-1	0	88*
Cc1nc(C)n(-c2ccc(Nc3ncc(F)c(-c4cc(F)cc(N5CCOCC5)c4)n3)cc2)n1	-5	2	0	-2
Cn1nc(CC(=O)Nc2cccc(F)c2)c2ccccc2c1=O	18	-2	0	34*
O=C1C2CC=C(Cl)CC2C(=O)N1CCCN1CCN(CCCN2C(=O)C3CC=C(Cl)CC3C2=O)CC1 (stereo unspecified)	-6	0	0	1
COc1ccc(S(=O)(=O)O)c2ccccc12	-3	1	0	-7
CC(=O)Nc1cccc(-c2cc(=O)c3ccccc3o2)c1O	-5	-2	0	-47
COc1ccc(CN2CCN(Cc3ccc(F)c(F)c3)CC2CCO)cc1C (stereo unspecified)	8	0	0	11
Nc1cc(C(=O)c2ccc(O)c(N)c2)ccc1O	20	0	0	-4
COc1cc2c(cc1OC)C(c1ccc(Br)cc1)CC2=O (stereo unspecified)	-3	0	0	-12
CC(C)Nc1cc(NCCO)c2noc3c2c1C(=O)c1ccccc1-3	43	-2	0	37*
CN=c1scc(-c2ccccc2F)n1/N=C/c1ccccc1	18	-7	0	99*
